The full ranking holds about 5,800 sequences; the median of “enrichment r” is about 0.68, and the highest 2% start at about 11. Only a sample is shown.
T1: UNK ZnF1-6 (called full-length) (human, UniProt Q9C0B0 30-357)
T1 sequence: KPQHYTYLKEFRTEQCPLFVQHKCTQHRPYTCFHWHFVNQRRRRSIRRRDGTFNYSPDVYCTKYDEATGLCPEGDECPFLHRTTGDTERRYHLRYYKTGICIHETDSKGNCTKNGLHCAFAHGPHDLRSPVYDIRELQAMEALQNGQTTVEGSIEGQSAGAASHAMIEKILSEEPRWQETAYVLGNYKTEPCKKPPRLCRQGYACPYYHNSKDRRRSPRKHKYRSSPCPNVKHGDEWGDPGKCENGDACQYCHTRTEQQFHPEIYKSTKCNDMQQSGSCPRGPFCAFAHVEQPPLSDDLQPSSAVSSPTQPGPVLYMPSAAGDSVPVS

B1: chr15:65058426:65058617:-|CDS|ENSG00000103710|control|control|control (ssRNA)
RNA: GGGAGUUCUACAGUCCGACGAUCCUGAACUGGGCCCAUGCCUUCCUGGUGGUGUACAGCGUCGACAGCCGCCAGAGCUUUGAUAGCAGCAGCAGCUACCUGGAGCUGCUUGCCUUGCACGCGAAGGAGACACAGCGCAGCAUCCAACAGAGGAUUGAGCAUCA
B2: chr8:28970260:28970371:+|CDS|ENSG00000147421|unk|total|mutant (ssRNA)
RNA: GGGAGUUCUACAGUCCGACGAUCUCUUCCUCUACAGCUACAGCUUCCACACAGACGCAGCAUUCGGGAAUGUCCCCGUCACCCCGCAACAGUUAUGAUACUUCCCCACAGCCUUGCACUACCAAUCAAAAUGGGAGGGAGAAUCAACAGAGGAUUGAGCAUCA
B3: chr1:13148904:13149928:-|three_prime_utr|ENSG00000280267|control|control|control (ssRNA)
RNA: GGGAGUUCUACAGUCCGACGAUCCCUGGACCUGAGUGGCAUCAGACUGACCAAUUACAGUCUUGUGCCUCUCCAAAUUCUCCUAGAAAAAGUUGCAGCCACCCUUGAGUACCUGGAUUUAGAUGACUGUGGCAUCAUAGACUCCAACAGAGGAUUGAGCAUCA
B4: chr14:63372511:63372612:-|3pUTR|ENSG00000154001|unk|total|mutant (ssRNA)
RNA: GGGAGUUCUACAGUCCGACGAUCUGGGGAUGAGGGUGGGAUGGGAAAGGGAUGUAUGGAUGUUAUUGGCAUUUUUAAGUGUUCCGAGUUUUUUGGGGUUUGGGGUGGUUUUUUUUCCUUGUUUUCCUUUUUUCCUUUUAAUUGCAACAGAGGAUUGAGCAUCA
B5: chr5:74627411:74627511:-|3pUTR|ENSG00000171617|msi1_unk|total|mutant (ssRNA)
RNA: GGGAGUUCUACAGUCCGACGAUCUUUGUAAAACUGUUAUUUUUUUUUUUUUCACAAUGUGAAACUGAAGGUCAAUAAAUUAUCCGAGAUUUUCUCUUCAUUAUGUGUGUGGGUCUUCAUUUGAAUAAGACACAAUUUGAGGCACAACAGAGGAUUGAGCAUCA
B6: chr10:68442948:68443070:-|CDS|ENSG00000138346|unk|total|mutant (ssRNA)
RNA: GGGAGUUCUACAGUCCGACGAUCCCCAAUUGUGAUGCUGCCCAAAACCGAAGAAGAAACCCAGCAUCUGAAGCAAACACACUCCGAAUAUUUCAGCCUUUGGUGUCUAAUGUUAACCCUGGAGUCACAAUCGAAGGAUAAUAACAACAGAGGAUUGAGCAUCA

target: T1, UNK ZnF1-6 (called full-length); experiment: nsRBNS (natural sequence RNA bind-n-seq); RBNS binding buffer (assumed for nsRBNS): 25 mM Tris pH 7.5, 150 mM KCl, 3 mM MgCl2, 0.01% Triton X-100, 500 ug/ml BSA, 20 U/ml SUPERase-In, 4 C; UNK is unkempt and MSI1 is Musashi-1; names of the RNAs are library labels; protein concentration not given here; high values mean tight binding

Binder	binding signal
B1	0.597 enrichment R
B2	0.625 enrichment R
B3	0.577 enrichment R
B4	1.7 enrichment R
B5	0.75 enrichment R
B6	0.471 enrichment R
